For 58 molecules, inhibition results are on record in PubChem BioAssay AID1259374 (The Scripps Research Institute Molecular Screening Center, 2018).

The campaign covered roughly 650,000 compounds. About 5,900 (0.91%) were called active. Cut-off read from the data, not from the text of the source: active = inhibition above about 50%; inactive = the rest. The sample as a whole holds a higher share of actives than the screen did.

For the test, the target named is Microphthalmia-associated transcription factor (Homo sapiens) (UniProt O75030). The experiment in a line: MITF inhibitors, primary screen, biochemical, AlphaScreen, human (AID 1259374).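 Note: 0% = vehicle wells with protein.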 The note with it: AlphaScreen MITF homodimerization, bead proximity signal; at 2.6 µM; hits give high values.
Chain of Microphthalmia-associated transcription factor (Homo sapiens) (O75030 whole entry, looked up): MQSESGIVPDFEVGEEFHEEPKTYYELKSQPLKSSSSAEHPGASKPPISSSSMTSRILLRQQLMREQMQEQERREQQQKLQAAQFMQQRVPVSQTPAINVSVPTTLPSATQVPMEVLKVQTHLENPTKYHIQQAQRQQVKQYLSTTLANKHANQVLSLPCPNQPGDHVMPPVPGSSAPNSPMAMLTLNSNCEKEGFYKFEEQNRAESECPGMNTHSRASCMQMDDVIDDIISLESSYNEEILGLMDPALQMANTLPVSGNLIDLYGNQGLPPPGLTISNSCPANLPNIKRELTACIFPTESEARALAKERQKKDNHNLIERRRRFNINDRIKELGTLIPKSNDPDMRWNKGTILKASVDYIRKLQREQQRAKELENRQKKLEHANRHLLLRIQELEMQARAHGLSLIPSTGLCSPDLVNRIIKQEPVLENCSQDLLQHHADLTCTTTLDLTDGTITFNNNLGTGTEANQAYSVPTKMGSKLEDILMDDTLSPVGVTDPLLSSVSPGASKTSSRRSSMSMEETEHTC
`Cc1cccc(OCC(=O)N2CCN(Cc3ccccc3)CC2)c1C`: the inhibition is 13% (inactive).

In the case of `Cc1cc(C=C2C(=O)NC(=S)NC2=O)c(C)n1-c1ccccc1C(F)(F)F`, the inhibition was 8.02% (inactive).

Consider `N#CC1=C(N)Oc2c(c(=O)oc3ccccc23)C1c1ccc(OC(F)(F)F)cc1` (stereo not drawn), for which the inhibition is 2.42% (inactive).

In the case of `COc1ccc(Cl)cc1C(=O)C1CCCN(Cc2ncc[nH]2)C1` (stereo not drawn), the inhibition is 7.6% (inactive).

`COc1ccccc1CN1CCN(c2ccc(F)cc2)CC1`: the inhibition is 19.3% (inactive).

For the molecule `CCNC(=S)N1CC2CC(C1)c1cccc(=O)n1C2` (stereo not drawn), the inhibition is -9.28% (inactive).

For `COc1ccc(CN2CCN(C(C)C)CC2)c(OC)c1OC`, the inhibition is 68.1% (active).

As for `CCOC(=O)C1C2NC(=S)N(c3ccc(Cl)cc3)C1(C)Oc1ccccc12` (stereo not drawn), the inhibition is 10.8% (inactive).

Consider `CCOC(=O)C1C2NC(=S)NC1(C)Oc1cc(OC)ccc12` (stereo not drawn), for which the inhibition was 13.6% (inactive).

As for `CN1CCC(N(C)c2ncnc3scc(-c4ccc(Cl)cc4)c23)CC1`, the inhibition was 51.4% (active).

Take `CCOC(=O)C1C2NC(=S)N(CC)C1(C)Oc1ccc(Cl)cc12` (stereo not drawn): the inhibition is 65.6% (active).

On to `CSc1ccccc1NC(=O)CN(C)CC(=O)Nc1ccc(C#N)c(Cl)c1`, for which the inhibition was 82.2% (active).

With `CC[C@@H](C)C(=O)O[C@H]1[C@H](O)[C@H]2[C@@H](CN3C[C@@H](C)CC[C@H]3[C@@]2(C)O)[C@@H]2C[C@]34O[C@]5(O)[C@@H](OC(=O)C(C)(O)C(C)O)CC[C@@]3(C)[C@@H]5[C@@H](OC(C)=O)[C@@H](OC(C)=O)[C@H]4[C@@]21O` (stereo partly drawn), the inhibition is 23.5% (inactive).

Regarding `Clc1ccc(CN2CCN(Cc3ccc(Cl)cc3)CC2)cc1`, the inhibition is 31.9% (inactive).

With `Cc1nn(CC(=O)N2CCC3(CC2)OCCO3)c(=O)c2cccn12`, the inhibition was -10.4% (inactive).

Consider `COc1ccccc1CN1CCN(C(=O)Cc2ccccc2)CC1`, for which the inhibition is 57.1% (active).

As to `COc1ccc(CN2CCN(c3ccccc3F)CC2)c(OC)c1`, the inhibition is 14% (inactive).

Consider `Cc1ccc(CN2CCN(C(=O)COc3cccc(C)c3)CC2)cc1`, for which the inhibition is 43.5% (inactive).

In the case of `COc1cc(CN2CCN(Cc3ccccc3)CC2)cc(I)c1O`, the inhibition is -2.51% (inactive).

With `CCN1CCN(Cc2ccc3ccccc3c2)CC1`, the inhibition is 3.25% (inactive).

As for `CCCN1CCN(C(=O)Cc2nc(-c3ccc(OC)cc3)no2)CC1`, the inhibition was 1.81% (inactive).

Take `CC1CCCC(C)N1C(=O)CN1C2CCC1CC(O)(c1ccccn1)C2` (stereo not drawn): the inhibition is 54.9% (active).

As for `O=[N+]([O-])c1ccc(O)c(CN2CCN(c3ccccc3)CC2)c1`, the inhibition was 9.43% (inactive).

Consider `CC(c1ccccc1F)n1cc(C(=O)NC2CC2)nn1` (stereo not drawn), for which the inhibition was -9.15% (inactive).

For the molecule `COc1cccc(CN2CCN(Cc3ccccc3OC)CC2)c1`, the inhibition is 7.82% (inactive).

As for `CCCCn1c(C)c(C(=O)OCC)c2cc(OC(=O)COc3ccccc3)c3ccccc3c21`, the inhibition was -5.32% (inactive).

For `CC(Cc1cccc(C(F)(F)F)c1)N1CCOCC1` (stereo not drawn), the inhibition was 12.7% (inactive).

Turning to `Cn1ccnc1C1(O)CC2CCC(C1)N2CC(=O)N1CCc2ccccc2C1` (stereo not drawn), the inhibition was 9.08% (inactive).

For `COc1ccc(CN2CCN(c3ccc(C(C)=O)cc3)CC2)cc1`, the inhibition is 18.3% (inactive).

Consider `Fc1ccccc1CN1CCN(Cc2ccccc2F)CC1`, for which the inhibition was 75.5% (active).

Turning to `CCOC(=O)C1=C(c2ccccc2)OC(N)=C(C#N)C12C(=O)Nc1ccc(Br)cc12` (stereo not drawn), the inhibition is 2.49% (inactive).

Regarding `CCN1CCN(Cc2ccc(F)cc2F)CC1`, the inhibition is 1.97% (inactive).

Take `Fc1cccc(Cl)c1CNC1CN2CCC1CC2` (stereo not drawn): the inhibition is 2.47% (inactive).

As to `Cc1nc2ccccc2c(=O)n1-c1cccc(Cl)c1`, the inhibition was 22.4% (inactive).

As to `Cc1cccc(-n2c(CN3C(=O)c4ccccc4C3=O)nc3ccccc3c2=O)c1`, the inhibition was 8.78% (inactive).

For the molecule `CC(C)CN(Cc1c(O)ccc2c(=O)c(-c3ccccc3)coc12)CC(C)C`, the inhibition is -5.09% (inactive).

Regarding `CC(C)(CNc1ccc([N+](=O)[O-])c2cccnc12)CNS(=O)(=O)c1ccc(Cl)cc1`, the inhibition was 0.37% (inactive).

As for `CCN1CCN(Cc2ccc(C(=O)OC)cc2)CC1`, the inhibition was -13.2% (inactive).

On to `N#Cc1ccc(NC(=O)COc2cc(F)ccc2[N+](=O)[O-])cc1Cl`, for which the inhibition was 10.7% (inactive).

Regarding `OC(CNC1CN2CCC1CC2)COc1cccc2ccccc12` (stereo not drawn), the inhibition is 18.3% (inactive).

Turning to `COc1ccccc1CCNCc1ccc(C)cc1`, the inhibition was 24.2% (inactive).

For the molecule `COc1ccc(CN2CCN(C(C)C)CC2)cc1`, the inhibition is 57% (active).

Turning to `COc1cc(NC(=O)CCc2nc(C3=CCN(C)CC3)no2)cc(OC)c1OC`, the inhibition is 51.6% (active).

On to `C=CCN1C(=O)NC(=O)/C(=C/c2ccc(O)c(OC)c2)C1=O`, for which the inhibition is -1.51% (inactive).

With `O=C(COc1ccccc1)N1CCN(Cc2cccc(Oc3ccccc3)c2)CC1`, the inhibition was 32.3% (inactive).

As for `O=[N+]([O-])c1ccccc1C[N+]12CCC(CC1)C(O)C2` (stereo not drawn), the inhibition is 8.77% (inactive).

On to `CCCC1=C(C(=O)OC)C2(C(=O)Nc3ccccc32)C(C(=O)OCC)=C(N)O1` (stereo not drawn), for which the inhibition was 12% (inactive).

For `c1cncc(CNCCc2c[nH]c3ccccc23)c1`, the inhibition was 84% (active).

Take `COc1cccc(-n2c(/C=C/c3cccnc3)nc3ccccc3c2=O)c1`: the inhibition is -8.02% (inactive).

Regarding `CCN1CCc2nc3ccccc3c(C(=O)O)c2C1`, the inhibition was 61.5% (active).

As to `CCOC(=O)C1=C(N)OC2=C(C(=O)CCC2)C12C(=O)Nc1ccc(Br)cc12` (stereo not drawn), the inhibition is -1.67% (inactive).

On to `C=CCN1C(=O)NC(=O)/C(=C/c2ccc3c(c2)OCO3)C1=O`, for which the inhibition is 11.9% (inactive).

In the case of `Cc1cc(C=O)c(C)n1Cc1ccco1`, the inhibition was 3.63% (inactive).

`COc1ccc(NC(=O)CN(C)CC(=O)Nc2ccc(C#N)c(Cl)c2)cc1`: the inhibition is 7.15% (inactive).

For the molecule `Cc1ccc(C(O)(C(=O)NNc2cc(Cl)ccc2Cl)c2ccc(C)cc2)cc1`, the inhibition was 8.08% (inactive).

With `COc1cccc(CN2CCN(Cc3ccccc3F)CC2)c1`, the inhibition was 75.4% (active).

On to `O=C1CN=C(c2ccc(Br)cc2)c2cc(Br)ccc2N1`, for which the inhibition was -2.48% (inactive).

On to `COc1ccc(CNCCc2c[nH]c3ccccc23)cc1OC`, for which the inhibition is 13.6% (inactive).
